According to the supplement of paper PMC11732987, “Enantioselective OTUD7B fragment discovery through chemoproteomics screening and high-throughput optimisation” (Communications Chemistry, 2025):

Key:
Assay in all cases: log2 ratio of Biotin-Ahx-Ub-VS probe labelling (fragment/DMSO); higher = less target engagement (more negative = stronger competition), active = hit call of the paper (q ≤ 0.05, log2 ratio ≤ -1)
Conditions in all cases: compound concentration: 200 uM; treatment time: 3 h
USP42 = target: T1, USP42 (UniProt Q9H9J4)
T1 sequence (whole entry): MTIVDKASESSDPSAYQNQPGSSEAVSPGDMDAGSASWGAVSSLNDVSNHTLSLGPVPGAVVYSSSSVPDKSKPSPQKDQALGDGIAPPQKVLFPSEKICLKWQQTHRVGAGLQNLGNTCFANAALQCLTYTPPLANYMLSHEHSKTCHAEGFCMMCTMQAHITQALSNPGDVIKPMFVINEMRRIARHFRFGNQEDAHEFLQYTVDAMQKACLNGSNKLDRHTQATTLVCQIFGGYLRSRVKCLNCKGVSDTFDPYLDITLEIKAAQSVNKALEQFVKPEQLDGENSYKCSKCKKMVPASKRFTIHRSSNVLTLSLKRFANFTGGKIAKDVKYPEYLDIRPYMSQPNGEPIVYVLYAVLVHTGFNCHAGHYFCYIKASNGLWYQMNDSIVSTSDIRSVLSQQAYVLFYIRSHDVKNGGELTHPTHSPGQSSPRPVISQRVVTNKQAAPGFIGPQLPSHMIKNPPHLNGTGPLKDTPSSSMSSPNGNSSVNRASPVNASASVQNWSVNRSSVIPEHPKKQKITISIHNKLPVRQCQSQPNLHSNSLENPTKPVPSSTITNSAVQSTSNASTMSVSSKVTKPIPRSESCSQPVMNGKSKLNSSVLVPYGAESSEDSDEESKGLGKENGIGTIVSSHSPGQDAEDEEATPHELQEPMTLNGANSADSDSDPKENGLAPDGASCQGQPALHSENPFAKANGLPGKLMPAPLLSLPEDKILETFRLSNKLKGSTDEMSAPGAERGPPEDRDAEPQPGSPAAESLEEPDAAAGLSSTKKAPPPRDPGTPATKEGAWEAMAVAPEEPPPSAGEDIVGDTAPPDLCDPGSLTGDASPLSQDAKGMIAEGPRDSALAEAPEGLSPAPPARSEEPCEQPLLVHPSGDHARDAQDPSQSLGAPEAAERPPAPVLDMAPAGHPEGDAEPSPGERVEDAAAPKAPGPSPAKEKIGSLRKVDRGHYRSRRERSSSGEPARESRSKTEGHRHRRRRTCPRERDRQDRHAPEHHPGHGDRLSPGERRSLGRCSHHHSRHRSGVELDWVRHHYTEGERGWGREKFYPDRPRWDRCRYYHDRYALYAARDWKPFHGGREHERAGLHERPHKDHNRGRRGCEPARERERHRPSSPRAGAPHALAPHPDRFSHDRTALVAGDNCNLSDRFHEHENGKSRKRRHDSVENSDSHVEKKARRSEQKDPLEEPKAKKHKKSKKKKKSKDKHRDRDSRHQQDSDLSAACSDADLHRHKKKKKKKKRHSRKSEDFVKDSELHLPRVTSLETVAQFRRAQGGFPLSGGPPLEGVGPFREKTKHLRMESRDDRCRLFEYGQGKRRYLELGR
Method in brief: (§1)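 Labelling with Biotin-Ahx-Ub-VS (0.5 µM final, 1 h) followed a 3 h triplicate treatment of HEK293T lysate (495 µg per sample, Tris/CHAPS/IGEPAL buffer with protease inhibitors) with fragment at 200 µM or vehicle. Labelled DUBs were NeutrAvidin-enriched, digested with LysC and trypsin, and run by diaPASEF LC-MS/MS. The values, average log2 fragment/vehicle ratios by unpaired t-test, come from global-median-normalised Spectronaut label-free quantities. Proteins with ≥2 unique peptides were used.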

USP46 = USP46 (UniProt P62068)
Method in brief: as §1

USP47 = target: T2, USP47 (UniProt Q96K76)
T2 sequence (whole entry): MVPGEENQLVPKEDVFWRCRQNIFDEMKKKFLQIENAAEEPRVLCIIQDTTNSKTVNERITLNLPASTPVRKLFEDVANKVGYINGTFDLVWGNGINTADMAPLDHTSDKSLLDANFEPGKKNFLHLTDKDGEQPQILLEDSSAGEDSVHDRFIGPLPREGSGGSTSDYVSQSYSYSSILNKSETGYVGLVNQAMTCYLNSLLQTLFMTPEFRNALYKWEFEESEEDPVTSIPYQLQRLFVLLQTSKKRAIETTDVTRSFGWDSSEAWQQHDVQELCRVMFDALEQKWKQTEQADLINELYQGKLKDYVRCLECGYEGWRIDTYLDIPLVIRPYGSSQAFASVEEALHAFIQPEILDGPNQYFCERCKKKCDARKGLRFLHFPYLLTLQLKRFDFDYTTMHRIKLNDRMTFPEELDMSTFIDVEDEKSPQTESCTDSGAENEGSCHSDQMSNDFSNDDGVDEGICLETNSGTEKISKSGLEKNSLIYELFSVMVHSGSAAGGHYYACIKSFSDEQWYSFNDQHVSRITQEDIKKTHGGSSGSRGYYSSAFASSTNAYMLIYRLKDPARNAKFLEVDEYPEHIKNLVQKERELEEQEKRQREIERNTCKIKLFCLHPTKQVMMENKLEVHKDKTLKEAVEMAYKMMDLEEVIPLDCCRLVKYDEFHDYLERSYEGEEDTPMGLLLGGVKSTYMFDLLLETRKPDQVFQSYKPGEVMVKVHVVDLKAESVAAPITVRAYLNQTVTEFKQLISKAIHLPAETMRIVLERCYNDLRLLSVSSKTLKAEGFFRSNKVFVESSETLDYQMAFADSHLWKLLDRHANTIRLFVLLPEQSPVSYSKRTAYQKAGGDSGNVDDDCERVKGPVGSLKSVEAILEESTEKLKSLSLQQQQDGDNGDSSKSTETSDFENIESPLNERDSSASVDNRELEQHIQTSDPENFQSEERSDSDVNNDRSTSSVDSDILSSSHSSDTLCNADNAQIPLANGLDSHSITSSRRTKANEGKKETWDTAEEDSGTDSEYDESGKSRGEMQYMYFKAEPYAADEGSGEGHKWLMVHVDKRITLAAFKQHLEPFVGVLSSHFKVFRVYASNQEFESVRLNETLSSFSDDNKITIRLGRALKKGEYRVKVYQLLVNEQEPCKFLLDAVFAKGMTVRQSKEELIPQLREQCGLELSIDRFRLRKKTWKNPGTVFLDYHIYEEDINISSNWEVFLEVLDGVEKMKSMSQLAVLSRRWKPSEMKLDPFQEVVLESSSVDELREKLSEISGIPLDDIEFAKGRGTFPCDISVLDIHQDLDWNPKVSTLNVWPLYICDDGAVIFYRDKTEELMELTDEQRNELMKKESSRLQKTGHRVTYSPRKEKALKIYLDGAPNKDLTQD
Method in brief: as §1

USP48 = target: T3, USP48 (UniProt Q86UV5)
T3 sequence (whole entry): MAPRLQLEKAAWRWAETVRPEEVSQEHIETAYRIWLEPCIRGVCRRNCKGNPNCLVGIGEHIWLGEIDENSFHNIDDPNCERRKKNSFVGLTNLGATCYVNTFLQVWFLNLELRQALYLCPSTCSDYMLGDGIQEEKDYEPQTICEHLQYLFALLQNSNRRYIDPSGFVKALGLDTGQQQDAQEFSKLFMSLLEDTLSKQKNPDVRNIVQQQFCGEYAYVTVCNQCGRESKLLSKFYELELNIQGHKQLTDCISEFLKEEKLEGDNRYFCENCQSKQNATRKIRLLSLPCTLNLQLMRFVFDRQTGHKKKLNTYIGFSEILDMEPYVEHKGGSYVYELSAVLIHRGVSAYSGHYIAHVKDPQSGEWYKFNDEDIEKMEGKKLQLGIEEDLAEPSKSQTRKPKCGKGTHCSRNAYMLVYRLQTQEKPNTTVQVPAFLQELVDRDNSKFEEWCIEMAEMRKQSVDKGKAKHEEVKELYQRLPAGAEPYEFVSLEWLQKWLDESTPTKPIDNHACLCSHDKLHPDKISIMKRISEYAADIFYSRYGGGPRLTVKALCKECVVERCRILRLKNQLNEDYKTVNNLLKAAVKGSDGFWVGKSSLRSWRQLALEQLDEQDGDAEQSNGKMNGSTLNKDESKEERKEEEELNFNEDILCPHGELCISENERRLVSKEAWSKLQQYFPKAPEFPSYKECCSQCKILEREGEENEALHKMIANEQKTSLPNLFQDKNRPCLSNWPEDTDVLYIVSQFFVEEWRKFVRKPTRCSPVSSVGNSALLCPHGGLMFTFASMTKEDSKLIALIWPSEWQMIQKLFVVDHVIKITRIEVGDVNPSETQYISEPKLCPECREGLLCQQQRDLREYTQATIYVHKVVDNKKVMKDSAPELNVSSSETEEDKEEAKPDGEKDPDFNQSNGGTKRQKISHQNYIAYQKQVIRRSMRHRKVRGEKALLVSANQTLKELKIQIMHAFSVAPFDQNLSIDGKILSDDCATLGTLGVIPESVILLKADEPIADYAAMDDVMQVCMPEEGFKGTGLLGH
Method in brief: as §1

USP5 = target: T4, USP5 (UniProt P45974)
T4 sequence (whole entry): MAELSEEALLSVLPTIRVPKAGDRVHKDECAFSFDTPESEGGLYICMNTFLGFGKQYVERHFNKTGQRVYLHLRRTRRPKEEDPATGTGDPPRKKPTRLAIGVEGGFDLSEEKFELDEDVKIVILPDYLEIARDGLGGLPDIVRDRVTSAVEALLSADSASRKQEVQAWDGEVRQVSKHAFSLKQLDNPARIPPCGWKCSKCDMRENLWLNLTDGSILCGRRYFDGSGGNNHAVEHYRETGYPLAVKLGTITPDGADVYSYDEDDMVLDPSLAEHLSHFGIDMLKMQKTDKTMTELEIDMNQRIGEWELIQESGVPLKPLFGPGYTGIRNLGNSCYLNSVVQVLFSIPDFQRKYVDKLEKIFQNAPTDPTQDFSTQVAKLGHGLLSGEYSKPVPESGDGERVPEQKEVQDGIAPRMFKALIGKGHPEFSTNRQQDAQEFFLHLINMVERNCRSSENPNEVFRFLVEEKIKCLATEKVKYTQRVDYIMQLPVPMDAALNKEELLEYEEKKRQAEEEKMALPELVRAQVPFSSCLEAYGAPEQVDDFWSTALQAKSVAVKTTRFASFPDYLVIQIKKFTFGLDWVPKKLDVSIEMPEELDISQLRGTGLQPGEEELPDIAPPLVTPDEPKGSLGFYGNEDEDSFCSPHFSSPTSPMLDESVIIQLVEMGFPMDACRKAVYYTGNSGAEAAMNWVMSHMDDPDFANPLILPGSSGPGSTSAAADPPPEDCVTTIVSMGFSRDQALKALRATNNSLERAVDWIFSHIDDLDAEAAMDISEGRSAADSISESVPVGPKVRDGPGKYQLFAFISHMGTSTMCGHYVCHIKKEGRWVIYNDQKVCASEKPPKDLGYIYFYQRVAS
Method in brief: as §1

USP54 = USP54 (UniProt Q70EL1)
Method in brief: as §1

USP7 = USP7 (UniProt Q93009)
Method in brief: as §1

USP8 = target: T5, USP8 (UniProt P40818)
T5 sequence (whole entry): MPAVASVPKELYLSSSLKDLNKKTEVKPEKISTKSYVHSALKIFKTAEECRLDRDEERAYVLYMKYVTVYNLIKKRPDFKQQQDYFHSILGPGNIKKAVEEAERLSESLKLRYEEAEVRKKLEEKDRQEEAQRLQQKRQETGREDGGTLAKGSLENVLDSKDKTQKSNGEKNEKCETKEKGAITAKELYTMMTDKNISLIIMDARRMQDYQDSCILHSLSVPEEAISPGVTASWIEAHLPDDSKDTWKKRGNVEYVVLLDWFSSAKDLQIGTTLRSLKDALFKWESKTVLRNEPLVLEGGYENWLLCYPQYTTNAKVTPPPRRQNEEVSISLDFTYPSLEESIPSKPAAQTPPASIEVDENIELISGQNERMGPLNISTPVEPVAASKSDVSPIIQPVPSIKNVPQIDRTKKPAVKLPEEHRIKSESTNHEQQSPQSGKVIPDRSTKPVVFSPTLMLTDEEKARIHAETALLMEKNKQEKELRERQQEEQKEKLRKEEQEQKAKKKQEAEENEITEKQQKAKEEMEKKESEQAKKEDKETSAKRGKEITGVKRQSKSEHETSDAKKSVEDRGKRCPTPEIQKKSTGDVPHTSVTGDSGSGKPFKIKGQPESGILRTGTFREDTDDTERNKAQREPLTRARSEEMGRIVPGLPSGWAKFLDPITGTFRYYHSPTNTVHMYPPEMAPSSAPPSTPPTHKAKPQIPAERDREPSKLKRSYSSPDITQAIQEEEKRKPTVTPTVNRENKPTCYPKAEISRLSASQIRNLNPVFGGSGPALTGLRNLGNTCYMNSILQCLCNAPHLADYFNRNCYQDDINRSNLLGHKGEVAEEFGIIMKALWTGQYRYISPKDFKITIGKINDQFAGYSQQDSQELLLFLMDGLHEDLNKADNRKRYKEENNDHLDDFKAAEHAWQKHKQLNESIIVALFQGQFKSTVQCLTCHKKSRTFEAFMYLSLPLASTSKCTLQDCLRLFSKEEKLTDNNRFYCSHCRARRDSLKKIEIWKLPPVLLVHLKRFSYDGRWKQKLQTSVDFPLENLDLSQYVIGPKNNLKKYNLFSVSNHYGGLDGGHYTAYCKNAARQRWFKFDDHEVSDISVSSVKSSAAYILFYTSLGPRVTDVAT
Method in brief: as §1

USP9X = USP9X (UniProt Q93008)
Method in brief: as §1

UniProt O00487 = target: UniProt O00487
Method in brief: as §1

Measured: log2 ratio of Biotin-Ahx-Ub-VS probe labelling

USP54, sequence (Q70EL1 whole entry): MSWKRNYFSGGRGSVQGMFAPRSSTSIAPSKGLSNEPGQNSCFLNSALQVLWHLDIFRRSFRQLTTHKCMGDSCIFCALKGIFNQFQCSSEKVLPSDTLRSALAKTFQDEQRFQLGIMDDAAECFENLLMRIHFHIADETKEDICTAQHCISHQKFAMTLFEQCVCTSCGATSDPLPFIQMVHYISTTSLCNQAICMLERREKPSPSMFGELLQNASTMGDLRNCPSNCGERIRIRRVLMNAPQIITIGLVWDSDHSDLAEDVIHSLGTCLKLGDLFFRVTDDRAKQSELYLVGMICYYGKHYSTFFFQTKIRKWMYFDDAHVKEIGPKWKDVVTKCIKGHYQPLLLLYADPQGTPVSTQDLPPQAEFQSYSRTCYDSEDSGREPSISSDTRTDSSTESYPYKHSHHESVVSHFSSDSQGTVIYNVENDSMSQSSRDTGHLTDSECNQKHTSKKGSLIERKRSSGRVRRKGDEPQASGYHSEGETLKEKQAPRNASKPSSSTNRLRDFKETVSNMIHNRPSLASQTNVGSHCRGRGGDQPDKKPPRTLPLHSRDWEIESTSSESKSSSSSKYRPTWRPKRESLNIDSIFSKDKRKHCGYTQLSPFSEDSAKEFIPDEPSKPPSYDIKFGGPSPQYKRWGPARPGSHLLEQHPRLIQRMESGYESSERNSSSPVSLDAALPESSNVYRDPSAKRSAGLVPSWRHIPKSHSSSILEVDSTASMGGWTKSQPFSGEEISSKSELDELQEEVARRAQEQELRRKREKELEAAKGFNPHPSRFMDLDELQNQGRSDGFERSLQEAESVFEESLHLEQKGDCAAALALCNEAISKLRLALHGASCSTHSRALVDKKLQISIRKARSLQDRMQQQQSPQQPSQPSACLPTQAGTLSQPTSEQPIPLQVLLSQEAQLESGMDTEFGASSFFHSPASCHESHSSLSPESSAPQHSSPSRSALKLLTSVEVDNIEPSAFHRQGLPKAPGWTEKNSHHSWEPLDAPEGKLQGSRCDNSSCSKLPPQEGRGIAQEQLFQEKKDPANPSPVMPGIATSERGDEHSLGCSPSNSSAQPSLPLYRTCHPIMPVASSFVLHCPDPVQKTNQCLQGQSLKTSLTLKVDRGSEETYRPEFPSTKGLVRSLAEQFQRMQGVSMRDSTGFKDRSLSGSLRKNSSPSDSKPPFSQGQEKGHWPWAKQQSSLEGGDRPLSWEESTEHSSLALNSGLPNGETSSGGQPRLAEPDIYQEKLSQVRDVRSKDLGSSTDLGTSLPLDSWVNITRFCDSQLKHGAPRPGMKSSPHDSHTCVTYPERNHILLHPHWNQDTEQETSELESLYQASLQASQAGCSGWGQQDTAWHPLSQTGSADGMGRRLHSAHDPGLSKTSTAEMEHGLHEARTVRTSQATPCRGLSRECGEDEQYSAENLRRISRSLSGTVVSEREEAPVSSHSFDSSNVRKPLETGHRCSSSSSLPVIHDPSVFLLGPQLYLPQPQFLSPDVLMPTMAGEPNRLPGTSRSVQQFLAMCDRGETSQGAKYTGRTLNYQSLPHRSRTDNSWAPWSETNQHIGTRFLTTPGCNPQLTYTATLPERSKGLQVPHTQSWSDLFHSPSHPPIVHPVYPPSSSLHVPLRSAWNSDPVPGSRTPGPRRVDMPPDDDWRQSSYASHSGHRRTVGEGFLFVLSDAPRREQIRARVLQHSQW
UniProt O00487, sequence (O00487 whole entry): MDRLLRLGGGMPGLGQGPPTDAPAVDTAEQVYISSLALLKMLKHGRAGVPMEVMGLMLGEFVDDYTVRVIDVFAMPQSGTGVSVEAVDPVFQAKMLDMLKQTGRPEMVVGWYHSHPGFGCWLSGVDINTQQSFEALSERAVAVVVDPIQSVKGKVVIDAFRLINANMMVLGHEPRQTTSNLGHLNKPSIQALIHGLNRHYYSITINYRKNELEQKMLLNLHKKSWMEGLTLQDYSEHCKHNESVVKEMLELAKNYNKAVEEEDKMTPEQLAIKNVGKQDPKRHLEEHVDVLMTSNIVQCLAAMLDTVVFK
USP9X, sequence (Q93008 whole entry): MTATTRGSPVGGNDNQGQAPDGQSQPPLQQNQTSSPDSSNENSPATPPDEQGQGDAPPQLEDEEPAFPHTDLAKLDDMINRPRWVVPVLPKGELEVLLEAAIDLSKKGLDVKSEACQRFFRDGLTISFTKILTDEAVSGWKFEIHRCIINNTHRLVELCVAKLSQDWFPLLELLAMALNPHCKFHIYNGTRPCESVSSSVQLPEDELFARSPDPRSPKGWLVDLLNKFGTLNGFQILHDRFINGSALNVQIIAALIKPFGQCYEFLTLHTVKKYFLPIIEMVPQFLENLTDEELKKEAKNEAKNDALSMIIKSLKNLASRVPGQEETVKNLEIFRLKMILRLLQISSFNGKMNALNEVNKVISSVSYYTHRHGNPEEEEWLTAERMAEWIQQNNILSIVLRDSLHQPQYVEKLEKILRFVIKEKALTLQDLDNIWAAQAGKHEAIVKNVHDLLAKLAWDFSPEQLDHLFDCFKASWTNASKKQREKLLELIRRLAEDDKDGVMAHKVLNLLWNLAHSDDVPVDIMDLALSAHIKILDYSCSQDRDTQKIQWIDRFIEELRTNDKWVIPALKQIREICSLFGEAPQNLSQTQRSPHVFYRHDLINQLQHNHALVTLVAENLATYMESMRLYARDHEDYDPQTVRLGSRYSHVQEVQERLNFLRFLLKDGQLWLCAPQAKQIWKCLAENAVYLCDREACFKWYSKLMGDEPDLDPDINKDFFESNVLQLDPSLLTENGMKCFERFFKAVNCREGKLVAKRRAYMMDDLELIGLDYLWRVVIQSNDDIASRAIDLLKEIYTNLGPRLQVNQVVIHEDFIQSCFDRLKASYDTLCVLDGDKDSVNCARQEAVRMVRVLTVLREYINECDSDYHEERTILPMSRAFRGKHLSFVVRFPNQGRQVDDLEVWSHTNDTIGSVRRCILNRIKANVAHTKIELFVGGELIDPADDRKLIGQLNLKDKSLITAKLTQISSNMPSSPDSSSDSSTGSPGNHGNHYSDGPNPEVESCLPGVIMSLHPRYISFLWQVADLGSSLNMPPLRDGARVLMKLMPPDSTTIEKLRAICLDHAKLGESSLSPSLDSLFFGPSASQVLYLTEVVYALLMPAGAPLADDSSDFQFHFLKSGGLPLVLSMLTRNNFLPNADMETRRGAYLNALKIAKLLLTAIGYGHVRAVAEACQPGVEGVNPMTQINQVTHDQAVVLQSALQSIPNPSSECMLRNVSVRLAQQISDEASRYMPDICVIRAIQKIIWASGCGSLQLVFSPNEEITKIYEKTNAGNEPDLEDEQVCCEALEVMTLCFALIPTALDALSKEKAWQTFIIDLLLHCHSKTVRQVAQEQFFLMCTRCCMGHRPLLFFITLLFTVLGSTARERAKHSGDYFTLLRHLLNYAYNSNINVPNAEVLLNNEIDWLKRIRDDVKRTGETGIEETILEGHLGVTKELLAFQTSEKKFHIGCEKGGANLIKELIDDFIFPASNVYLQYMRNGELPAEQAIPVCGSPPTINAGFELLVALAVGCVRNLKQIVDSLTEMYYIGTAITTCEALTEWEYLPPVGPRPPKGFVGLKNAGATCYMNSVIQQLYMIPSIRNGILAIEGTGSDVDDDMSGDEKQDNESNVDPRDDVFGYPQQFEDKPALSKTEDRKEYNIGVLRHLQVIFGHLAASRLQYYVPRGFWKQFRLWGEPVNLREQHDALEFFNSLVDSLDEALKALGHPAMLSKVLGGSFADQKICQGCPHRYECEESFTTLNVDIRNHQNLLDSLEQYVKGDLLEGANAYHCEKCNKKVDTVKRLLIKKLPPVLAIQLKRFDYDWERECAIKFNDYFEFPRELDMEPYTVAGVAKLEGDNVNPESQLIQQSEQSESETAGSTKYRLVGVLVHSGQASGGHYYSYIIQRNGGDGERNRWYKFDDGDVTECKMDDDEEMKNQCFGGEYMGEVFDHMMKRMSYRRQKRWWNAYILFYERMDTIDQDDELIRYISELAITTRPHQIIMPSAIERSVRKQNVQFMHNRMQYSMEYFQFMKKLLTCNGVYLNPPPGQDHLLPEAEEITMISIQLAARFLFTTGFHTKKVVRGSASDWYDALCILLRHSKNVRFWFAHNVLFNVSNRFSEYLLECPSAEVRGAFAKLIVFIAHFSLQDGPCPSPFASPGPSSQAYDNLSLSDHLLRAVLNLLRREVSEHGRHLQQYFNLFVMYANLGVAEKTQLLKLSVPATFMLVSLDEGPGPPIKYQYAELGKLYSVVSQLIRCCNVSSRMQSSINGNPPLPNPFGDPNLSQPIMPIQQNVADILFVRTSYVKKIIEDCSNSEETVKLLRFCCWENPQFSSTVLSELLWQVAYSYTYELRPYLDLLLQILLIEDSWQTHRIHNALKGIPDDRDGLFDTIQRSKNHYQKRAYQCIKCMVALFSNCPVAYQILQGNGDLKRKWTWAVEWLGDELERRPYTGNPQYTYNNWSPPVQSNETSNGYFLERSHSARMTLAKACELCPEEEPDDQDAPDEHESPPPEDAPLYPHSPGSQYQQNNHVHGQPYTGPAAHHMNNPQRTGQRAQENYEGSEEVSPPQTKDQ
USP46, sequence (P62068 whole entry): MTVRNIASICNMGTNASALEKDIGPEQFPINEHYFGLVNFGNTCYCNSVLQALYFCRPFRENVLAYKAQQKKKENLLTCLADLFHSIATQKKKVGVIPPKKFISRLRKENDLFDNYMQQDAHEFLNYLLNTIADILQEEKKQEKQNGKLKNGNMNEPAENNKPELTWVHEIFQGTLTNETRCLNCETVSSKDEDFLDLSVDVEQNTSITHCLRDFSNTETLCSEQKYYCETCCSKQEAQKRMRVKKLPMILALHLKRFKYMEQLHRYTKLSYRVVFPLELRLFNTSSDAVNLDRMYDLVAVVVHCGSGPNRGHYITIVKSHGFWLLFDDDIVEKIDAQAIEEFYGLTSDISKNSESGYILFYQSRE

O=C(CCl)N1CCCC1c1ccsc1 (stereo not given)
inactive: USP42 -0.371 | USP46 -0.105 | USP47 -0.389 | USP48 -0.959 | USP5 0.45 | USP54 0.559 | USP7 -0.795 | USP8 -0.441 | USP9X -0.231 | UniProt O00487 -0.138
